Experimental findings from PubChem BioAssay AID743126 (The Scripps Research Institute Molecular Screening Center, 2013) are described below.

In all, about 370,000 compounds went through this assay and about 2,100 (0.57%) were called active.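 The calls were made as follows: active = inhibition above mean plus 3 SD of compounds lying within the high and low control bounds (cut at about 19% in these data); inactive = the rest.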 The full list was thinned out, with actives kept by preference.

This experiment deals with Group 3 secretory phospholipase A2 (Homo sapiens) (UniProt Q9NZ20). The experiment can be described thus: HGIII-sPLA2 enzyme inhibition – biochemical, QFRET, BODIPY PC-A2 liposome substrate, primary screen (AID 743126).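 Also: 0% = median of test compound wells and 100% = no enzyme DMSO wells.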 Conditions: QFRET BODIPY PC-A2 liposome hydrolysis, fluorescence; at 12.2 µM; hits give high values.
Chain of Group 3 secretory phospholipase A2 (Homo sapiens) (Q9NZ20 whole entry, looked up): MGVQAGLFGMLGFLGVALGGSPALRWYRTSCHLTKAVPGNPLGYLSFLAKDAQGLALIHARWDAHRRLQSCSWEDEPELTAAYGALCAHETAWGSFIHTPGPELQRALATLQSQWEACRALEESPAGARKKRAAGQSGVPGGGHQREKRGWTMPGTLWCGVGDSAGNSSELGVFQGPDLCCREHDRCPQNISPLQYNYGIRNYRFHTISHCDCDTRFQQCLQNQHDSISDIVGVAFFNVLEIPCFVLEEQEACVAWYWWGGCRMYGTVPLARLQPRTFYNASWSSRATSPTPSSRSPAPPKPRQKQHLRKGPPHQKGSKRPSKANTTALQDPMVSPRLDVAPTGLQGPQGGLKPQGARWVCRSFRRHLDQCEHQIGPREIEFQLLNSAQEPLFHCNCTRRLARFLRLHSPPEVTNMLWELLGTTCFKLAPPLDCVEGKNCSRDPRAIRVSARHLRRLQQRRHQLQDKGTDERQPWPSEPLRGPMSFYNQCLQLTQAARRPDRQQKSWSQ
What is called inhibition is the relative decrease from the control value, in per cent. With `O=[N+]([O-])c1cc(Cl)cc(/C=N/NC(=S)Nc2cc(S(=O)(=O)N3CCOCC3)ccc2Cl)c1O`, the inhibition is 16.3% (inactive).

In the case of `C/C(=N\NC(=O)CSc1nc2ccccc2c(=O)n1-c1ccccc1C)c1cccs1`, the inhibition is 25.2% (active).

Take `COC(=O)[C@]12C[C@H](CC(=O)NCCCN3CCCC3=O)C(=O)N(CCc3ccc(OC)c(OC)c3)C1=C[C@H](COCc1ccccc1)O[C@@H]2C`: the inhibition was 11.1% (inactive).

For `Cc1ccc(-c2nnc(SCC(=O)Nc3ccc(Oc4ccccc4)cc3)n2Cc2ccco2)cc1`, the inhibition is -6.88% (inactive).

For `NS(=O)(=O)c1ccc(CCNC(=O)NC2CCCCC2)cc1`, the inhibition was 20.7% (active).

In the case of `O=S(=O)(c1ccccc1)N1CCC(c2nc3ccccc3o2)CC1`, the inhibition was -1.51% (inactive).

In the case of `COc1ccc(N2CCN(CCNS(=O)(=O)c3ccc([N+](=O)[O-])cc3)CC2)cc1`, the inhibition was -4.09% (inactive).

For `Cc1cccc(NC(=S)NCCN(C2CCCCC2)C2CCCC2)c1`, the inhibition was 23.8% (active).

With `Cc1ccc(NC(=S)NNC(=O)CSc2nnc(SCc3ccccc3Cl)s2)cc1`, the inhibition is 19.7% (active).

With `COc1ccc(-n2c(SCC(=O)Nc3ccc4c(c3)OCCO4)nnc2-c2ccc(Cl)cc2)cc1`, the inhibition was 0.31% (inactive).

As to `Oc1ccc2ccccc2c1N=Nc1nccs1`, the inhibition is 19.4% (active).

In the case of `COc1ccc(C(=O)NN2C(=O)C3C(c4ccccc4)C=CC(c4ccccc4)C3C2=O)cc1` (stereo unspecified), the inhibition is -36.3% (inactive).

Consider `COC(=O)C12C=C3CC(c4ccccc4)=C3C(=O)N1Cc1[nH]c3ccccc3c1C2` (stereo unspecified), for which the inhibition was -7.07% (inactive).

For the molecule `O=C(CCc1c[nH]c2ccccc12)NCCOc1ccccc1`, the inhibition is -37% (inactive).

With `CCOC(=O)N1CCN(C(=O)C[C@@H]2C(=O)N(CCc3ccc(Cl)cc3)C3=CCCC[C@]32C(=O)OCC)CC1`, the inhibition was -8.77% (inactive).

Consider `O=C(CSc1nc2sc3c(c2c(=O)n1-c1ccccc1)CCCC3)NN=Cc1ccc(OCc2ccccc2)cc1`, for which the inhibition was -1.3% (inactive).

Regarding `COC(=O)c1cccnc1NC(=S)NC(C)C`, the inhibition was 11.5% (inactive).

In the case of `O=C(COC(=O)c1ccccc1Cl)NC1CCCCCCC1`, the inhibition is 5.22% (inactive).

With `CN(C)S(=O)(=O)c1cccc(NC(=O)COC(=O)/C=C/c2cccs2)c1`, the inhibition was -11.5% (inactive).

Regarding `CCCCn1c(N)c(N(CCOC)C(=O)c2sc3ccccc3c2Cl)c(=O)[nH]c1=O`, the inhibition was 5.32% (inactive).

As for `CN(CC(=O)Nc1ccccc1[N+](=O)[O-])Cc1ccc(Br)cc1`, the inhibition is -9.41% (inactive).

In the case of `Cc1ccc(Nc2ccccc2N)cc1`, the inhibition was -1.96% (inactive).

For the molecule `C=CCN1[C@@H](Cc2ccccc2)COc2cccc(N3CCSCC3)c2S1(=O)=O`, the inhibition was -0.87% (inactive).

On to `Cc1ccc(C2CC(c3cccc(Br)c3)n3nc(N)nc3N2)cc1` (stereo unspecified), for which the inhibition is 9.36% (inactive).

Regarding `COc1ccnc(C(=O)N2CCC(Oc3cccnc3)CC2)c1`, the inhibition was 3.64% (inactive).

For `Cc1cc(NCCc2c[nH]c3ccccc23)ccc1Oc1cccnc1`, the inhibition was 24.1% (active).

Consider `O=C(NC1CCC1)c1ccc(C#CC2CC2)cn1`, for which the inhibition was 8.79% (inactive).

Consider `N#Cc1ccc(OC[C@@H](O)CN2CCC(C(O)(c3ccccc3)c3ccccc3)CC2)c(F)c1`, for which the inhibition was -15.8% (inactive).

As to `CC(C)OC(=O)CC(=O)CC(O)c1cccc([N+](=O)[O-])c1` (stereo unspecified), the inhibition was -28% (inactive).

In the case of `O=C(NNC(=S)Nc1ccc(F)cc1)[C@H]1C[C@@H]1c1ccccc1`, the inhibition was 24% (active).

Turning to `O=C(OC12CCCN(C1)/C(=C/c1cccnc1)C2)C1CCCC1` (stereo unspecified), the inhibition was -0.59% (inactive).

As for `COC[C@@H]1CCCN1c1ccc2c(c1)O[C@H](C)CCN(C1CC1)S2(=O)=O`, the inhibition was -5.4% (inactive).

Take `CCCCCCCCNS(=O)(=O)/C=C/c1cc(C)ccc1CNC(=O)OC(C)(C)C`: the inhibition was -4.97% (inactive).

Turning to `O=C(Nc1cccc(Cl)c1)OC1CC2CC1[C@H]1CCCCN1[C@H]2Cc1ccccc1` (stereo partly specified), the inhibition is -3.5% (inactive).

Consider `Cc1ccc(NCc2n[nH]c(=S)n2-c2ccccc2)cc1Cl`, for which the inhibition is 12.3% (inactive).

Regarding `Cc1c(Cl)cccc1NC(=S)NCc1ccc2c(c1)OCO2`, the inhibition is 19.5% (active).

Take `C=CCNc1scc(-c2ccccc2)[n+]1CC=C`: the inhibition is 20.2% (active).

`O=C(O)/C=C/C(=O)NNc1ccc([N+](=O)[O-])cc1`: the inhibition was -1.39% (inactive).

With `COC(=O)[C@]1(C#N)CC(=O)N(CC2CCCCC2)[C@@H]1c1ccccc1`, the inhibition is 4.27% (inactive).

For the molecule `Cc1ccccc1NC(=O)C1CCN(C(=O)NC2CCCCC2)CC1`, the inhibition was -4.04% (inactive).

As for `CCC(c1nnc(SCC(=O)NNC(=O)c2ccccc2)n1Cc1ccccc1)N(C)C` (stereo unspecified), the inhibition was -0.56% (inactive).

Consider `COc1ccc(CSc2nnc(-c3cccc(C)c3)n2C)cc1`, for which the inhibition is 11.9% (inactive).

Regarding `CN(CC(=O)Nc1ccc(OC(F)(F)F)cc1)C(=O)C1CCC1`, the inhibition was 14.1% (inactive).

On to `Cc1cc(=O)[nH]c(SCC(=O)Nc2ccc(Cl)cc2C)n1`, for which the inhibition was 1.76% (inactive).

`Clc1ccc(-n2c(COc3ccccc3)nnc2SCc2nc3ccccc3[nH]2)cc1`: the inhibition is -11.3% (inactive).

Turning to `CC(C)c1cc(N=O)cc(C(C)C)c1O`, the inhibition was -42.9% (inactive).

As to `CC(C)(C)OC(=O)NCCc1ccccc1/C=C/S(=O)(=O)NCc1ccc(F)cc1`, the inhibition is -1.5% (inactive).

Consider `CCCCOC(=O)CCCc1ccc([N+](=O)[O-])cc1[N+](=O)[O-]`, for which the inhibition is 1.12% (inactive).

On to `COc1ccccc1CCNC(=O)C1CCN(c2nc(C)cc(C)n2)CC1`, for which the inhibition was -0.08% (inactive).

Regarding `COc1cccc(CNC(=O)CCN2C(=S)NC(C)(C)CC2C)c1` (stereo unspecified), the inhibition was 6.8% (inactive).

As for `CC(=O)Nc1ccc(Oc2ccc3c(c2)C(=O)NC3=O)cc1`, the inhibition was 1.41% (inactive).

In the case of `Brc1ccccc1C1N=C(c2ccccc2)NO1` (stereo unspecified), the inhibition was 9.79% (inactive).

For `CCc1c(Nc2ccccc2C)nc(N)[nH]c1=O`, the inhibition is 8.22% (inactive).

For the molecule `Cc1ccc(-n2c(SCC(=O)Nc3ccc(S(=O)(=O)Nc4nccs4)cc3)nnc2-c2cccnc2)cc1`, the inhibition is -21.7% (inactive).

`CCN(CC)C(=O)CSc1nc2ccccc2n1CC(=O)N1CCN(c2ccccc2OC)CC1`: the inhibition is 0.24% (inactive).

As for `Cc1ccc(Cn2cc(COC(=O)N(C)Cc3ccccc3)nn2)cc1`, the inhibition is -5.61% (inactive).

In the case of `COc1ccc(C(=O)NC(=S)NNC(=O)c2c(-c3ccccc3)noc2C)cc1`, the inhibition is 19.5% (active).

As for `CN(C)Cc1cn(-c2ccc(-c3noc4c3C(=O)N(CC(=O)N3CCOCC3)CC4)cc2)nn1`, the inhibition is 1.51% (inactive).

On to `COC(=O)[C@]12C[C@H](CC(=O)N3CCOCC3)C(=O)N(Cc3ccc(Cl)cc3Cl)C1=C[C@H](C(C)C)O[C@@H]2C1CC1`, for which the inhibition is -5.59% (inactive).

Take `NC(Cc1ccccc1)c1csc(Nc2cc(Oc3ccccc3)ncn2)n1` (stereo unspecified): the inhibition was 30.9% (active).

For the molecule `COc1cccc(CNC(=O)C2CCN(S(=O)(=O)c3cccc4cccnc34)CC2)c1`, the inhibition is -1% (inactive).

As for `COc1ccc(CCNC(=O)CSc2nc3c([nH]2)c(=O)n(C)c(=O)n3C)cc1`, the inhibition was 5.11% (inactive).

With `CC(Sc1nncn1C)C(=O)Nc1ccccc1-c1ccccc1` (stereo unspecified), the inhibition was 1.14% (inactive).

In the case of `COc1cc(NC(=O)C2CCCN(S(=O)(=O)c3ccc(C(C)(C)C)cc3)C2)cc(OC)c1` (stereo unspecified), the inhibition is 2.94% (inactive).

Consider `CCCCCCN1CCS(=O)(=O)N(Cc2ccc(C(F)(F)F)cc2)C(C(=O)OC)C1` (stereo unspecified), for which the inhibition was 5.31% (inactive).

Take `CC1CC(C)(C)NC(=S)N1CCC(=O)N1CCN(Cc2ccccc2)CC1` (stereo unspecified): the inhibition is 8.05% (inactive).

Regarding `CC(=O)N1CCN(c2ccccc2NC(=S)NC(=O)c2cc3ccccc3o2)CC1`, the inhibition is 3.86% (inactive).

With `O=C(NC(=S)Nc1ncccn1)c1ccccc1Br`, the inhibition was 20.2% (active).

Turning to `NC(c1csc(NC(=O)Nc2ccccc2Oc2ccccc2)n1)c1ccccc1Cl` (stereo unspecified), the inhibition was 24.4% (active).

Regarding `Cc1c[nH]c2cccc(-c3ccc(Cl)cc3)c12`, the inhibition was -16.5% (inactive).

In the case of `O=C(COc1ccc(S(=O)(=O)NCc2ccccc2)cc1)N1CCOCC1`, the inhibition is 20.9% (active).

On to `C/C(=N/NC(=O)c1cc(Cl)ccc1O)C12CC3CC(CC(C3)C1)C2`, for which the inhibition was 22.8% (active).

As to `CN1C[C@]2(C=C3CCCCC3n3c(=O)n(-c4ccccc4)c(=O)n32)N=C1NC(=O)c1ccccc1` (stereo partly specified), the inhibition is -6.07% (inactive).

For `Cc1ccc(C(=O)CSc2nc3ccccc3c(=O)n2N)o1`, the inhibition is -0.69% (inactive).

Consider `CCC(=O)Nc1ccc2c(c1)C(=O)N(C)[C@@H]1CC[C@@H](CC(=O)NCCc3ccccc3)O[C@H]1CO2`, for which the inhibition is 4.64% (inactive).

In the case of `c1csc(-c2nnc(SCc3nc4ccccc4[nH]3)o2)c1`, the inhibition is -4.46% (inactive).

For `O=C(N/N=C/c1cc(Cl)cc([N+](=O)[O-])c1O)C(O)(c1ccccc1)c1ccccc1`, the inhibition was 21.2% (active).

`C[C@@H]1COc2cccc(N3CCCC3)c2S(=O)(=O)N1C`: the inhibition is 2.99% (inactive).

As for `O=C(NNC(=O)C1CCN(c2ncccn2)CC1)c1ccccc1`, the inhibition was -1.66% (inactive).

Regarding `CCOc1ccc(N2CC(C(=O)NCc3ccccn3)CC2=O)cc1` (stereo unspecified), the inhibition was 0.93% (inactive).

Consider `S=C(NNC(=S)NC1CC2CCC1C2)NC1CC2C=CC1C2` (stereo unspecified), for which the inhibition is 19.5% (active).

Take `O=C(NCCCNC(=O)NC1CCCCC1)NC1CCCCC1`: the inhibition was 6.47% (inactive).

For the molecule `Cc1nc(NC(=O)c2ccc3c(c2)OCCO3)ccc1Br`, the inhibition is 4.96% (inactive).

For the molecule `COc1ccc(Cl)cc1C(=O)NNC(=O)c1nc2nc(C)cc(C)n2n1`, the inhibition is 5.45% (inactive).

Regarding `O=C(CCl)NNc1cccc(Cl)n1`, the inhibition is 71% (active).

As for `O=C(CSc1nnc(-c2ccccc2)n1Cc1ccco1)Nc1ccccc1-c1ccccc1`, the inhibition was -10.1% (inactive).

As for `COc1ccc(NC(=O)C2C3C=CC(C3)C2C(=O)NCc2ccccn2)c(OC)c1` (stereo unspecified), the inhibition was 20.6% (active).

`O=C(NCCOc1ccccc1)c1ccccc1F`: the inhibition is 8.32% (inactive).

With `O=C(NNC(=S)NC1CCCCC1)c1ccccc1Cl`, the inhibition was 20.1% (active).

Consider `CCOc1ccc2[nH]c(=O)c(CN(CCCO)C(C)=O)cc2c1`, for which the inhibition was -0.39% (inactive).

For `COc1ccc(C(=O)OCCN2CCN(C3CN(Cc4cn(Cc5ccccc5F)nn4)S(=O)(=O)C3)CC2)cc1OC` (stereo unspecified), the inhibition is -1.33% (inactive).
